SMILES strings stand for the structures. Results filed as inconclusive are left out. Active and inactive are the calls of the source. Unless noted, the call rests on the fitted dose curve; in most records, active means well fitted curve in the direction sought with a large enough effect; inconclusive means small, poorly fitted or top-dose-only effect, or another doubt; inactive means no such curve, though single readings can be large; an effect the other way counts as inactive or inconclusive.

Experiment [1] is described as follows: Counterscreen for APE1 Inhibitors: Fluorescent Dye Displacement Validation Assay (AID 1707).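 Further: plate controls were ThO with dsDNA and no compound for no effect and ThO without dsDNA for full effect.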 In outline: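 Compounds are scored by their ability to displace Thiazole Orange (250 nM) from a 50 nM TAMRA-tagged duplex bearing a tetrahydrofuran abasic site. Buffer is 50 mM Tris-HCl pH7.5, 50mM NaCl, 2 mM MgCl2, 0.01% Tween-20.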
Background: A counterscreen serves to expose hits that act by an unwanted route or on another target.

Experiment [2] can be described thus: qHTS for differential inhibitors of proliferation of Plasmodium falciparum line 7G8 (AID 1815;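 further: parasite growth measured after three days of incubation; plate controls were vehicle wells for no effect and reference inhibitor wells for full effect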). (In general: Quantitative high-throughput screening tests each substance at several concentrations.)
A short description of experiment [3]: qHTS for differential inhibitors of proliferation of Plasmodium falciparum line 3D7 (AID 1876).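 Further: parasite growth measured after three days of culture; 0% = vehicle wells and -100% = reference inhibitor wells.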
A short description of experiment [4]: qHTS for differential inhibitors of proliferation of Plasmodium falciparum line D10 (AID 1877).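 Further: parasites grown with compound for 72 h before DNA staining; plate controls were vehicle wells for no effect and reference inhibitor wells for full effect.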
The nature of experiment [5]: qHTS for differential inhibitors of proliferation of Plasmodium falciparum line Dd2 (AID 1882).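 Further: compound exposure of 72 h on infected erythrocytes; plate controls were DMSO vehicle for no effect and 0.29 µM artemisinin for full effect; nearly all actives have a fitted effect of over 65% in size.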 To be noted: Potency: Plasmodium falciparum Dd2 proliferation inhibition. Put shortly: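 SYBR Green I DNA fluorescence read-out, ex 485/em 535 nm. Signals were normalized to 0.29 uM artemisinin and DMSO wells, then corrected using vehicle-only plates flanking each stack. Parasite growth ran 72 h in erythrocytes before lysis.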

Experiment [6] in a line: qHTS for differential inhibitors of proliferation of Plasmodium falciparum line W2 (AID 1883).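 Further: potency means the concentration at half of the fitted maximal effect; parasites grown with compound for 72 h before lysis and staining.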 The settings on record: Potency: Plasmodium falciparum W2 proliferation inhibition.
The nature of experiment [7]: qHTS for differential inhibitors of proliferation of Plasmodium falciparum line HB3 (AID 1886).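 Further: parasites grown with compound for 72 h before SYBR Green readout; plate controls were vehicle for no effect and reference inhibitor for full effect.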 To be noted: Potency: Plasmodium falciparum HB3 proliferation inhibition.
For experiment [8], the target named is Ferritin light chain (Equus caballus) (UniProt P02791). Put plainly: qHTS Validation Assay for Identification of Novel General Anesthetics (AID 2323). Further: on the % scale 0 is the no-effect control and ±100 the full control effect. In outline:
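Normalized fluorescence response, scaled between free 1-AMA and 1-AMA/apoferritin complex, fitted to a four-parameter Hill equation for concentration-effect values. Binding mix: 10 uM horse-spleen apoferritin, 50% saturated 1-AMA in PBS; read 380/535 nm after 10 min.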

For experiment [9], the target named is ATP-dependent DNA helicase Q1 (Homo sapiens) (UniProt P46063). Put plainly: qHTS Validation Assay for Inhibitors of RecQ-Like Dna Helicase 1 (RECQ1) (AID 2353).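 Further: plate controls were DMSO vehicle for no effect and enzyme-free control for full effect.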 Put shortly:
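50 nM RECQ1T1 preincubated 15 min with compound in Tris pH 8.0 buffer with MgCl2, DTT, Tween-20 and 2.5 ug/ml poly(dI-dC); started with 200 nM TAMRA/BHQ-2 forked duplex and 2 mM ATP. Unwinding read as fluorescence (525/598 nm), two reads 2 h apart.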

Experiment [10] is described as follows: Quantitative high throughput screen for delayed death inhibitors of the malarial parasite plastid, 96 hour incubation (AID 488745). Further: on the % scale 0 is the no-effect control and ±100 the full control effect; nearly all actives have a fitted effect of over 70% in size. In outline: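 P. falciparum carrying an integrated firefly luciferase reporter, grown in erythrocytes (2% hematocrit, 0.1% parasitemia final) in RPMI 1640/0.5% Albumax, was exposed to compound for 96 h (two generations) at 37 C, 5% CO2. Luminescence decrease indicated growth inhibition.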

Experiment [11] is described as follows: Quantitative high throughput screen for delayed death inhibitors of the malarial parasite plastid, 48 hour incubation (AID 488752). Further: on the % scale 0 is the no-effect control and ±100 the full control effect; nearly all actives have a fitted effect of over 65% in size. Put shortly:
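Erythrocytes infected with P. falciparum carrying an integrated firefly luciferase reporter (2% hematocrit, 0.1% parasitemia final) were exposed to compounds in RPMI 1640/0.5% Albumax for 48 h at 37 C, 5% CO2. Growth inhibition was scored as reduced luminescence.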

Experiment [12] deals with Thyrotropin receptor (Homo sapiens) (UniProt P16473). Put plainly: qHTS Assay for Antagonists of the Thyroid Stimulating Hormone Receptor (AID 488980). Further: 0% is about no effect. Put shortly: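 Inhibition of TSH-stimulated cAMP accumulation was quantified by homogeneous time-resolved FRET in TSHR-transfected HEK293 cells. Agonist: TSH, 4 nM final (EC80).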
Thyrotropin receptor (Homo sapiens), sequence (P16473 whole entry, looked up): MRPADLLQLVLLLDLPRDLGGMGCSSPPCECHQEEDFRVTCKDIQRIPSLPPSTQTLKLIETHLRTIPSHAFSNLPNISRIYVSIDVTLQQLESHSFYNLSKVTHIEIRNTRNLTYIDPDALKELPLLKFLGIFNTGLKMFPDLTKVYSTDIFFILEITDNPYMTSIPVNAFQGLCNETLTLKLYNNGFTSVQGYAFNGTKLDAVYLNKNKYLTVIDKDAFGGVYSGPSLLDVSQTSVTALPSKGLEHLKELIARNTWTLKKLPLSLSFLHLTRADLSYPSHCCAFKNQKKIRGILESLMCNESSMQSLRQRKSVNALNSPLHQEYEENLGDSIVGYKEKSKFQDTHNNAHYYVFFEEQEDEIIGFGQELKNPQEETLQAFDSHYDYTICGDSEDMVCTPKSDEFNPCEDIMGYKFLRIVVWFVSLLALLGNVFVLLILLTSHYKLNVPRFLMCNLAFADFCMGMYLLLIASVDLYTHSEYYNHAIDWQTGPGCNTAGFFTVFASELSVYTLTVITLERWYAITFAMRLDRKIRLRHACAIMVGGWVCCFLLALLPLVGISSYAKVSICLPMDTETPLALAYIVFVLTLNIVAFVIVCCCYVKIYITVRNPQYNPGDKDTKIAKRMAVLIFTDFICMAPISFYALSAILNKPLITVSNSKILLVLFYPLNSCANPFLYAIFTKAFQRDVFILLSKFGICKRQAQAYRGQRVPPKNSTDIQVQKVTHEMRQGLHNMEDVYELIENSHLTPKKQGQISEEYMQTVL
Experiment [13] addresses Thyrotropin-releasing hormone receptor (Homo sapiens) (UniProt P34981). Put plainly: qHTS for Small Molecule Agonists and Allosteric Enhancers of Human TRH Receptor: Validation Screen for Agonists (AID 493127;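 active means calcium activation more than 3 SD above the typical response in the agonist read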;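 further: intracellular calcium rise by fluo-8 fluorescence before TRH EC20 addition; 0% is about no effect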). The settings on record: TRH receptor agonist cell assay; at 2 µM; stronger effect = higher value. Put shortly:
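TRHR-expressing cells were plated overnight in serum-containing medium, then loaded with fluo-8 calcium dye at room temperature for 30 min–1.5 h. After a 10 s baseline, compound was pin-transferred and calcium fluorescence (ex 480/em 530) read kinetically for agonist response.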

For experiment [14], the target named is Galactokinase (Homo sapiens) (UniProt P51570). As to the kind of experiment: qHTS Validation Assay for Inhibitors of Human Galactokinase (GALK) (AID 493189). Further: 0% is about no effect. In outline: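 Enzyme activity is inferred from ATP consumption: human GALK phosphorylates galactose (100 uM) using 35 uM ATP for 1 h at room temperature, and luciferase-based Kinase-Glo Plus reports unconsumed ATP.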
Galactokinase (Homo sapiens), sequence (P51570 whole entry, looked up): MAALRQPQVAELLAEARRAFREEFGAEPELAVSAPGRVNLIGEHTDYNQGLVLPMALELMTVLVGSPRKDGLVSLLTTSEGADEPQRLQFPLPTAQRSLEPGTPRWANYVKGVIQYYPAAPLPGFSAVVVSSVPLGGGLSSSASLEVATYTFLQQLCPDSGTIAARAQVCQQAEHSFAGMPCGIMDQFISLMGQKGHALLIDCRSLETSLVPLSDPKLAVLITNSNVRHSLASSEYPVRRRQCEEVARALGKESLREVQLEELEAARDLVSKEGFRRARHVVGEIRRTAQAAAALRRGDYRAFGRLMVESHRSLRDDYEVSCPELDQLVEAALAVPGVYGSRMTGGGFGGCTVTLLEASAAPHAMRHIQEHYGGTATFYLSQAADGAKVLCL

Experiment [15] in a line: Validation screen for small molecules that induce DNA re-replication in SW480 colon adenocarcinoma cells (AID 504364). Further: potency means the concentration at half of the fitted maximal effect. Put shortly: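 SW480 cells seeded at 250 per well were exposed to compound or DMSO for 48 hr at 37 C, 5% CO2, then stained with Hoechst for 40 min. DNA content per nucleus was imaged (405 nm ex, 500-530 nm em).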
In experiment [16] the target is Catechol O-methyltransferase (Homo sapiens) (UniProt P21964). As to the kind of experiment: Confirmatory Screen for Target Class Profiling of Small Molecule Inhibitors of Methyltransferases (AID 1745852). On activity change, negative = inhibition: on the % scale 0 is the no-effect control and ±100 the full control effect. The settings on record: MTase-Glo luminescence, SAH detection, recombinant enzyme; measured here: COMT max response; stronger effect = lower value.
Catechol O-methyltransferase (Homo sapiens), sequence (P21964 whole entry, looked up): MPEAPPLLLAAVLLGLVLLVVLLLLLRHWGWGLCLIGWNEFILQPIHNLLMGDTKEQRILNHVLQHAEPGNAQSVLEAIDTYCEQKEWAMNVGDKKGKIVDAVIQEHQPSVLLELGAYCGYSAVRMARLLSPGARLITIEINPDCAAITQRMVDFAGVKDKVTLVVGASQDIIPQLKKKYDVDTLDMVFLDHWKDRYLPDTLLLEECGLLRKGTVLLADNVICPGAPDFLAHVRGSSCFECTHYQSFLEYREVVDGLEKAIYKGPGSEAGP
Experiment [17] has as its target Guanidinoacetate N-methyltransferase (Homo sapiens) (UniProt Q14353). The experiment is described as above. The settings on record: activity change, negative = inhibition: at 57.3 µM (top of the series) unless noted.
For experiment [18], the target named is Nicotinamide N-methyltransferase (Homo sapiens) (UniProt P40261). The experiment is described as above. The settings on record: MTase-Glo luminescence, SAH detection, recombinant enzyme; measured here: NNMT max response; stronger effect = lower value.
Nicotinamide N-methyltransferase (Homo sapiens), sequence (P40261 whole entry, looked up): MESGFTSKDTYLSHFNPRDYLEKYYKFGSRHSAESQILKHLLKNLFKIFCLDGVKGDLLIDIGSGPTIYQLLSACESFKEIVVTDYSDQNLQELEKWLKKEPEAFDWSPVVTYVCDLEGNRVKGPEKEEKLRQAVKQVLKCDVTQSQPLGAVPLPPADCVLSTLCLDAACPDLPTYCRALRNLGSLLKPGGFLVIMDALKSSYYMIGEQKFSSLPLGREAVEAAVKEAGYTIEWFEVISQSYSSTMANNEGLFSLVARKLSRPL
Experiment [19] deals with Phenylethanolamine N-methyltransferase (Homo sapiens) (UniProt P11086). The experiment is described as above. To be noted: MTase-Glo luminescence, SAH detection, recombinant enzyme; measured here: PNMT max response; stronger effect = lower value.
Phenylethanolamine N-methyltransferase (Homo sapiens), sequence (P11086 whole entry, looked up): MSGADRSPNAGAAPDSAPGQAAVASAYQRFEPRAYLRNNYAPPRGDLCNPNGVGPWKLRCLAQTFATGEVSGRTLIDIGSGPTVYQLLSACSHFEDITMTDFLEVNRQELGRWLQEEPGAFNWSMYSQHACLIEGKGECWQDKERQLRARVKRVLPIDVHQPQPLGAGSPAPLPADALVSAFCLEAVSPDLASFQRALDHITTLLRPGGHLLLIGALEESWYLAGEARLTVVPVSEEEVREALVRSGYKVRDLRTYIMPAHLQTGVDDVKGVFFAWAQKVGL
In experiment [20] the target is Endonuclease 4 (Escherichia coli (strain K12)) (UniProt P0A6C1). As to the kind of experiment: Counterscreen for APE1 Inhibitors: qHTS Validation Assay for Inhibitors of Endonuclease IV (AID 1708). Further: on the % scale 0 is the no-effect control and ±100 the full control effect. In outline:
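Cleavage of a quenched abasic-site DNA duplex (50 nM, 5'-TAMRA, 3'-BHQ-2) by 2 nM enzyme is followed as fluorescence increase. Compounds are preincubated with enzyme 15 min at room temperature before substrate addition.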

Experiment [21] is described as follows: qHTS for differential inhibitors of proliferation of Plasmodium falciparum line GB4 (AID 1816).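 Further: parasite growth measured after 72 h incubation; 0% = vehicle DMSO and -100% = reference inhibitor.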 To be noted: Potency: Plasmodium falciparum GB4 proliferation inhibition.
Experiment [22] has as its target M-phase phosphoprotein 8 (Homo sapiens) (UniProt Q99549). As to the kind of experiment: qHTS Validation Assay for Inhibitors for MPP8 Chromodomain Interactions with Methylated Histone Tails (AID 488949).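 Further: AlphaScreen signal from MPP8 chromodomain bound to biotinylated H3K9me3 peptide; top concentration of the series differs between compounds; on the % scale 0 is the no-effect control and ±100 the full control effect; nearly all actives have a fitted effect of over 55% in size.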 Put shortly: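 Chemiluminescent proximity assay: histidine-tag capture via nickel acceptor beads, biotin peptide via streptavidin donor beads. Protein and peptide each at 50 nM, pH 7.4, with 30 min incubations at room temperature for complex formation, compound exposure and bead binding.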

Ferritin light chain (Equus caballus), sequence (P02791 2-175 limits assumed): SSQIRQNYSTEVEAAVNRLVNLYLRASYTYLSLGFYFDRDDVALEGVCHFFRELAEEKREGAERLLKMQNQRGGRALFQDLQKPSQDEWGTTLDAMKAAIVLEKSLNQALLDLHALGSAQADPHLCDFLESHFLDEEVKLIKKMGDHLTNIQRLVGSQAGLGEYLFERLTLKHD
ATP-dependent DNA helicase Q1 (Homo sapiens), sequence (P46063 whole entry, looked up): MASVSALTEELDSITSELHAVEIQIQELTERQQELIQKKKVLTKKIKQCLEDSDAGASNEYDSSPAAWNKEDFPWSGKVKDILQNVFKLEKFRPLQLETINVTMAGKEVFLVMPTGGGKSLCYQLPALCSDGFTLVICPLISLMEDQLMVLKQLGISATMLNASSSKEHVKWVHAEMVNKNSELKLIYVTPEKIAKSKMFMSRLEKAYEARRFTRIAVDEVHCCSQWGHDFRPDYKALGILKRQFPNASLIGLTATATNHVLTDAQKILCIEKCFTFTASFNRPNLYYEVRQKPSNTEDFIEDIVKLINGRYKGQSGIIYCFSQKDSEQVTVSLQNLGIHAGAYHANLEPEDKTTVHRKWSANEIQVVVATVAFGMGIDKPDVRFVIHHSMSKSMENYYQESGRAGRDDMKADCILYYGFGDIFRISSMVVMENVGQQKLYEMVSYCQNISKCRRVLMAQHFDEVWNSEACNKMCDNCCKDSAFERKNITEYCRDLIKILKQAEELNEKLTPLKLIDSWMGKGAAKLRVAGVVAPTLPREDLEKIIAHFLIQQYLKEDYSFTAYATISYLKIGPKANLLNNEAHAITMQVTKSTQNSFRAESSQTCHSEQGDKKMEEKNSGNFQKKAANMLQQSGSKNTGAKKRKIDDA
Thyrotropin-releasing hormone receptor (Homo sapiens), sequence (P34981 whole entry, looked up): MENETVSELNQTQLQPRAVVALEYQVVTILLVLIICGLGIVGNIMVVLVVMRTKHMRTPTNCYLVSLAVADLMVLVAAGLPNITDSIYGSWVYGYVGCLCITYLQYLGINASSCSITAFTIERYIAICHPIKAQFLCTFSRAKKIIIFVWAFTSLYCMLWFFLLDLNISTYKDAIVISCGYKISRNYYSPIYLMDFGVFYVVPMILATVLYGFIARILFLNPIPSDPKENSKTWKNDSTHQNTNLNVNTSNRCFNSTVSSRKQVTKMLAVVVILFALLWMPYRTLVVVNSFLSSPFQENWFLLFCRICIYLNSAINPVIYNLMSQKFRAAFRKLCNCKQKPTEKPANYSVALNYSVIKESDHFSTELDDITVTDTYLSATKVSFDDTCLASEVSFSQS
M-phase phosphoprotein 8 (Homo sapiens), sequence (Q99549 whole entry, looked up): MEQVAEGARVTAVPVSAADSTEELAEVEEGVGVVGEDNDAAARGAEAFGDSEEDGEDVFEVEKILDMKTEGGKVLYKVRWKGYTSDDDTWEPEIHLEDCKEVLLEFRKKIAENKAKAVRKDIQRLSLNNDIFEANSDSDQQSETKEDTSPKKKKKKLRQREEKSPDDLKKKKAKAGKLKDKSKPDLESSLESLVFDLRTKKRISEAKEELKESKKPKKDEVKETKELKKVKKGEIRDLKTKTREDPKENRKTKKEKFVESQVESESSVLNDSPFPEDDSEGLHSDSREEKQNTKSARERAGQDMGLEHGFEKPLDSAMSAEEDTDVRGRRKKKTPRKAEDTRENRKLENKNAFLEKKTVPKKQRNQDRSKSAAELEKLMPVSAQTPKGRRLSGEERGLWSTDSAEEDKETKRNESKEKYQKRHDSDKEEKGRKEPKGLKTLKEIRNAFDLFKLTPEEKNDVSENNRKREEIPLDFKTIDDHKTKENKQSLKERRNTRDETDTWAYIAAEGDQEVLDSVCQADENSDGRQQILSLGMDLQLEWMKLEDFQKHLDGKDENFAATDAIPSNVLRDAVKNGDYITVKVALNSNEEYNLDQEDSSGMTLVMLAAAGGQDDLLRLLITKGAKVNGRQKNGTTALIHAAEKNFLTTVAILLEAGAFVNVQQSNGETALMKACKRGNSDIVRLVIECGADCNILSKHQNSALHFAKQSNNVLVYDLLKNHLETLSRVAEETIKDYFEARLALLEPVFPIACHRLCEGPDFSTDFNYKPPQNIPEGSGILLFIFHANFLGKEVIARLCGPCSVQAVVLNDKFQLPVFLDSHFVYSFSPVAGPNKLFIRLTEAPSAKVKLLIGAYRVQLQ

With `COc1cc2c(cc1O)CCC1C2CC[C@]2(C)[C@@H](O)CC[C@@H]12` (some centres undefined), the outcome in experiment [1], in experiment [8], in experiment [9], in [12] and in experiment [14] was “inactive” each time. Also, the Potency result in experiment [2], in [3], in [4], in experiment [5], in experiment [7] and in experiment [10] was “inactive” in each case. The Potency entry in experiment [11] is “inactive”. Further, the Potency in [6] is 15.8 µM (active); in experiment [15], 4.61 µM (active). In [13], the activation was 1% (inactive).
On to `FC(F)(F)c1cccc(-c2nccn3c(C4CN(Cc5ccc6cn[nH]c6c5)C4)ncc23)c1`, for which the values for the activity in experiment [16], in experiment [18] and in experiment [19] were 0.457%, -12.8% and -2.02%, respectively. Moreover, the activity change, negative = inhibition in [17] came out at 4.1%.
Consider `CC[C@H](C)C(=O)O[C@H]1CCC=C2C=C[C@H](C)[C@H](CC[C@@H]3C[C@H](O)CC(=O)O3)C21` (some centres undefined), for which the outcome in [1], in experiment [8], in [9], in experiment [12] and in experiment [14] was “inactive” in each case. Moreover, the Potency entry in experiment [20], in [21], in experiment [3], in experiment [4], in experiment [5] and in experiment [7] was “inactive” each time. The Potency entry in [10], in [11], in experiment [22] and in experiment [15] was “inactive” each time. The activation in experiment [13] is -5% (inactive).
In the case of `CC(C)Cn1c(=O)c2ccccc2n2c(CCC(=O)N3CCN(c4ccccc4F)CC3)nnc12`, the activity was 2.07% in [16], -58.2% in experiment [18] and -8.56% in experiment [19]. Also, in experiment [17], the activity change, negative = inhibition worked out at 0%.

Values taken from PubChem BioAssay (NCATS).
